Assay results from PubChem BioAssay (NCI).
About 83,000 compounds went through this panel and 20% of them were active in at least one assay; those are over-represented in the sample as a whole.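 Plates (96-well) were seeded with cells, treated with compound at one concentration, and incubated for 48 hours before percent growth was determined.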 The source made the active and inactive calls. Rule for the calls: active = growth percent below 10; inactive = the rest.

Key:
Assay in all cases: NCI-60 one-dose screen, 48 h (100 = growth as untreated, 0 = no growth, -100 = all killed)
Settings in all cases: 10 µM unless noted
SK-MEL-2 melanoma = system: SK-MEL-2 melanoma
EKVX NSCLC = system: EKVX NSCLC
SN12C renal = system: SN12C renal
TK-10 renal = system: TK-10 renal
CAKI-1 renal = system: CAKI-1 renal
A498 renal = system: A498 renal
CCRF-CEM leukemia = system: CCRF-CEM leukemia
MOLT-4 leukemia = system: MOLT-4 leukemia
RPMI-8226 leukemia = system: RPMI-8226 leukemia
OVCAR-8 ovarian = system: OVCAR-8 ovarian
OVCAR-4 ovarian = system: OVCAR-4 ovarian
SK-OV-3 ovarian = system: SK-OV-3 ovarian
OVCAR-3 ovarian = system: OVCAR-3 ovarian
HS 578T breast = system: HS 578T breast
NCI/ADR-RES ovarian = system: NCI/ADR-RES ovarian
UO-31 renal = system: UO-31 renal
ACHN renal = system: ACHN renal
SR leukemia = system: SR leukemia
OVCAR-5 ovarian = system: OVCAR-5 ovarian
IGROV1 ovarian = system: IGROV1 ovarian

Measured: growth

CCCOC(=O)n1cccc1
inactive: SK-MEL-2 melanoma 118% | EKVX NSCLC 99.7% | SN12C renal 94.2% | TK-10 renal 110% | CAKI-1 renal 108% | A498 renal 106% | CCRF-CEM leukemia 99.2% | MOLT-4 leukemia 117% | RPMI-8226 leukemia 110% | OVCAR-8 ovarian 108% | OVCAR-4 ovarian 91.7% | SK-OV-3 ovarian 101% | OVCAR-3 ovarian 106% | HS 578T breast 105% | NCI/ADR-RES ovarian 102%

O=C(O)COc1ccc(-c2cssc2=S)cc1
inactive: SK-MEL-2 melanoma 90.8% | SN12C renal 103% | UO-31 renal 88.9% | TK-10 renal 93.9% | ACHN renal 103% | CAKI-1 renal 104% | A498 renal 88.2% | CCRF-CEM leukemia 90.3% | MOLT-4 leukemia 102% | SR leukemia 54.8% | RPMI-8226 leukemia 113% | OVCAR-8 ovarian 101% | OVCAR-5 ovarian 98.7% | OVCAR-4 ovarian 103% | SK-OV-3 ovarian 108% | OVCAR-3 ovarian 122% | HS 578T breast 105% | NCI/ADR-RES ovarian 108%

COc1ccc(-c2nc(N3CCCC3=O)sc2Br)cc1OC
inactive: SK-MEL-2 melanoma 86.5% | SN12C renal 104% | UO-31 renal 93.6% | TK-10 renal 94.1% | ACHN renal 93% | CAKI-1 renal 99.4% | A498 renal 88.3% | CCRF-CEM leukemia 96.4% | MOLT-4 leukemia 93.8% | SR leukemia 88.9% | RPMI-8226 leukemia 109% | OVCAR-8 ovarian 103% | OVCAR-5 ovarian 99.2% | OVCAR-4 ovarian 98.2% | SK-OV-3 ovarian 115% | IGROV1 ovarian 113% | OVCAR-3 ovarian 111% | HS 578T breast 100% | NCI/ADR-RES ovarian 104%

COc1cc(-c2nn(-c3cccc(NC(=O)Nc4ccc(Cl)c(C(F)(F)F)c4)c3)cc2-c2ccncc2)ccc1Cl
active: SK-MEL-2 melanoma -57.8% | ACHN renal 9.33% | A498 renal -6.71% | CCRF-CEM leukemia -8.04% | MOLT-4 leukemia -2.38% | RPMI-8226 leukemia -8.66% | OVCAR-8 ovarian -19.9% | SK-OV-3 ovarian 0.426% | OVCAR-3 ovarian -12.4% | HS 578T breast 2.21% | NCI/ADR-RES ovarian -0.864%
inactive: SN12C renal 12.6% | UO-31 renal 11% | TK-10 renal 12.6% | CAKI-1 renal 14.7% | OVCAR-5 ovarian 35.8% | OVCAR-4 ovarian 20.8% | IGROV1 ovarian 25.6%

O=C(Nc1cccc(-n2cc(-c3ccncc3)c(-c3ccc(Cl)c(O)c3)n2)c1)c1ccc(N2CCOCC2)c(C(F)(F)F)c1
inactive: SK-MEL-2 melanoma 17.6% | SN12C renal 73.9% | UO-31 renal 36.9% | TK-10 renal 119% | ACHN renal 36.6% | CAKI-1 renal 81.2% | A498 renal 101% | CCRF-CEM leukemia 27.9% | MOLT-4 leukemia 29.1% | OVCAR-8 ovarian 37% | OVCAR-5 ovarian 116% | OVCAR-4 ovarian 108% | SK-OV-3 ovarian 74.2% | IGROV1 ovarian 96.8% | OVCAR-3 ovarian 56% | HS 578T breast 15.5% | NCI/ADR-RES ovarian 43.9%
active: RPMI-8226 leukemia 5.19%

Cc1ccc2nc(-c3cc4c([nH]c5ccccc54)c(-c4ccc(F)c(F)c4)n3)[nH]c2c1
inactive: SK-MEL-2 melanoma 94% | SN12C renal 81.8% | UO-31 renal 65.4% | TK-10 renal 117% | ACHN renal 85.9% | CAKI-1 renal 93.6% | A498 renal 106% | CCRF-CEM leukemia 16.8% | MOLT-4 leukemia 35.4% | RPMI-8226 leukemia 47.4% | OVCAR-8 ovarian 78.3% | OVCAR-5 ovarian 113% | OVCAR-4 ovarian 69% | SK-OV-3 ovarian 109% | HS 578T breast 108% | NCI/ADR-RES ovarian 83%
active: SR leukemia -18.8%

COc1ccc(C2=Nn3c(nnc3-n3nc(C)cc3C)SC2)cc1
inactive: SK-MEL-2 melanoma 16.8% | SN12C renal 33.2% | UO-31 renal 45.8% | TK-10 renal 49% | ACHN renal 35.6% | CAKI-1 renal 53.1% | RPMI-8226 leukemia 20.9% | OVCAR-8 ovarian 17.6% | OVCAR-5 ovarian 48.7% | OVCAR-4 ovarian 61.1% | IGROV1 ovarian 32.2% | NCI/ADR-RES ovarian 10.7%
active: A498 renal -8.89% | CCRF-CEM leukemia 6.66% | MOLT-4 leukemia 5.34% | SK-OV-3 ovarian -3.05% | OVCAR-3 ovarian -47.9% | HS 578T breast 7.5%

Fc1ccc(-c2nc(-c3nc4ncccc4[nH]3)cc3c2[nH]c2ccccc23)cc1F
inactive: SK-MEL-2 melanoma 83.1% | SN12C renal 72.5% | UO-31 renal 41.9% | TK-10 renal 91.7% | ACHN renal 83% | CAKI-1 renal 92.3% | A498 renal 88.4% | CCRF-CEM leukemia 67.2% | MOLT-4 leukemia 49.8% | SR leukemia 76% | RPMI-8226 leukemia 45.7% | OVCAR-8 ovarian 66.6% | OVCAR-5 ovarian 93.5% | OVCAR-4 ovarian 60.2% | SK-OV-3 ovarian 111% | IGROV1 ovarian 62.3% | OVCAR-3 ovarian 82% | HS 578T breast 96% | NCI/ADR-RES ovarian 61.4%

CCOC(=O)NNC(=S)Nc1ccccc1
inactive: SK-MEL-2 melanoma 116% | SN12C renal 99% | UO-31 renal 89.4% | TK-10 renal 111% | ACHN renal 105% | CAKI-1 renal 92.3% | A498 renal 95.1% | CCRF-CEM leukemia 106% | MOLT-4 leukemia 106% | SR leukemia 110% | RPMI-8226 leukemia 105% | OVCAR-8 ovarian 102% | OVCAR-5 ovarian 116% | OVCAR-4 ovarian 100% | SK-OV-3 ovarian 111% | IGROV1 ovarian 107% | OVCAR-3 ovarian 116% | HS 578T breast 103% | NCI/ADR-RES ovarian 106%

CC(C)OC(=O)N1CCOCC1
inactive: SK-MEL-2 melanoma 101% | EKVX NSCLC 126% | SN12C renal 97.7% | TK-10 renal 101% | CCRF-CEM leukemia 102% | MOLT-4 leukemia 110% | SR leukemia 109% | RPMI-8226 leukemia 107% | OVCAR-8 ovarian 95.6% | OVCAR-4 ovarian 95.5% | SK-OV-3 ovarian 98.1% | OVCAR-3 ovarian 115% | HS 578T breast 97.5% | NCI/ADR-RES ovarian 108%

COc1ccc2[nH]c(C(=O)OCc3ccc4c(Cl)cc(Cl)c(O)c4n3)cc2c1
active: SK-MEL-2 melanoma -11.4% | SN12C renal -75.6% | UO-31 renal -100% | TK-10 renal -98.1% | ACHN renal -99.8% | CAKI-1 renal -99.5% | CCRF-CEM leukemia -9.99% | MOLT-4 leukemia -18.5% | SR leukemia -12.5% | RPMI-8226 leukemia -34.6% | OVCAR-8 ovarian -31.2% | OVCAR-5 ovarian -71.8% | OVCAR-4 ovarian -57.5% | IGROV1 ovarian -92.4% | HS 578T breast -16.1% | NCI/ADR-RES ovarian -58.9%
inactive: A498 renal 10.5% | SK-OV-3 ovarian 68.8%

CCC1=CCC[C@@]2(C)CCC[C@@]3(C)CCCC(C)(C)[C@]1([O-])[O+]32
inactive: SK-MEL-2 melanoma 110% | SN12C renal 106% | UO-31 renal 100% | TK-10 renal 109% | ACHN renal 105% | CAKI-1 renal 94.7% | A498 renal 83.3% | CCRF-CEM leukemia 127% | MOLT-4 leukemia 104% | SR leukemia 112% | RPMI-8226 leukemia 97.9% | OVCAR-8 ovarian 104% | OVCAR-5 ovarian 104% | OVCAR-4 ovarian 85.1% | SK-OV-3 ovarian 107% | IGROV1 ovarian 105% | OVCAR-3 ovarian 111% | HS 578T breast 92.8% | NCI/ADR-RES ovarian 106%

CCOC(=O)c1ccc2c(c1)c1c(C)c3cccnc3c(C)c1n2C
inactive: SK-MEL-2 melanoma 96% | SN12C renal 33.8% | UO-31 renal 32% | TK-10 renal 87.8% | ACHN renal 29.8% | CAKI-1 renal 30.9% | A498 renal 83.4% | CCRF-CEM leukemia 47.9% | MOLT-4 leukemia 21.4% | SR leukemia 16.1% | RPMI-8226 leukemia 62.8% | OVCAR-8 ovarian 46.2% | OVCAR-5 ovarian 69.3% | OVCAR-4 ovarian 62.7% | SK-OV-3 ovarian 84.1% | IGROV1 ovarian 24.1% | OVCAR-3 ovarian 69.8% | HS 578T breast 85.2% | NCI/ADR-RES ovarian 48.4%

COc1ccc(-c2nc(-c3nc4cc(C)c(C)cc4[nH]3)cc3c2[nH]c2ccccc23)cc1
inactive: SK-MEL-2 melanoma 86.9% | SN12C renal 55.2% | UO-31 renal 56.3% | TK-10 renal 81.4% | ACHN renal 39.6% | CAKI-1 renal 66.2% | MOLT-4 leukemia 12.7% | OVCAR-8 ovarian 36.9% | OVCAR-5 ovarian 77.6% | OVCAR-4 ovarian 60.6% | SK-OV-3 ovarian 109% | IGROV1 ovarian 66.9% | HS 578T breast 56.9% | NCI/ADR-RES ovarian 41.7%
active: CCRF-CEM leukemia -7.91% | SR leukemia -43.7% | RPMI-8226 leukemia -26.3% | OVCAR-3 ovarian -4%

COc1cc(-c2nn(-c3cccc(NC(=O)Nc4cccc(C(F)(F)F)c4)c3)cc2-c2ccncc2)ccc1Cl
inactive: CAKI-1 renal 11.5% | OVCAR-5 ovarian 28.2% | OVCAR-4 ovarian 11.1% | IGROV1 ovarian 14%
active: SK-MEL-2 melanoma -71.2% | SN12C renal 7.22% | UO-31 renal 7.94% | TK-10 renal 2.65% | ACHN renal 6.54% | A498 renal -5.17% | CCRF-CEM leukemia -9.68% | RPMI-8226 leukemia -14.8% | OVCAR-8 ovarian -36.2% | SK-OV-3 ovarian 4.13% | OVCAR-3 ovarian -42% | HS 578T breast -13.7% | NCI/ADR-RES ovarian -11.9%

Cc1ccc(S(=O)(=O)NCCNc2nccc(-c3c(-c4ccc(O)cc4)nc4sccn34)n2)cc1
inactive: SK-MEL-2 melanoma 114% | SN12C renal 93.3% | UO-31 renal 84% | TK-10 renal 121% | ACHN renal 93% | CAKI-1 renal 98.2% | A498 renal 104% | CCRF-CEM leukemia 86.8% | MOLT-4 leukemia 59% | RPMI-8226 leukemia 85.9% | OVCAR-8 ovarian 89.3% | OVCAR-5 ovarian 135% | OVCAR-4 ovarian 102% | SK-OV-3 ovarian 107% | IGROV1 ovarian 97.1% | OVCAR-3 ovarian 110% | HS 578T breast 106% | NCI/ADR-RES ovarian 97.8%

COc1ccc(S(=O)(=O)Nc2cc(/C=C\c3cc(OC)c(OC)c(OC)c3)cc(OC)c2OC)cc1
inactive: SK-MEL-2 melanoma 18.3% | SN12C renal 23.3% | UO-31 renal 21% | TK-10 renal 64.9% | ACHN renal 26.4% | CAKI-1 renal 22.9% | CCRF-CEM leukemia 13.7% | RPMI-8226 leukemia 10.2% | OVCAR-5 ovarian 46.8% | OVCAR-4 ovarian 55.7% | SK-OV-3 ovarian 20.6% | IGROV1 ovarian 19.9% | HS 578T breast 21.1% | NCI/ADR-RES ovarian 11.3%
active: SR leukemia 9.7% | OVCAR-8 ovarian 7.61% | OVCAR-3 ovarian 3.36%
